# Measured values as given in the supplement of paper PMC6555819.
# What was measured:
# Assay in all cases: PBM binding z-score (relative to random genomic background probes); higher = stronger binding; sequences stand for … in GC…GCGATTGACAGCGTAGAATGAAGG
# [1] = system: FXR:RXRa (NR concentration 270 nM, RXRa partner concentration 90 nM)
# Summary of the method: (§1)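 Ligand-free nuclear receptor dimers were applied to custom Agilent 4×180K protein-binding microarrays whose double-stranded probes carried direct-repeat seeds, single-nucleotide variants, half-site ablations and random human genomic background sequences in 34-nt variable regions. Incubation lasted 1 h. Binding z-scores were computed against the random background probes from regression-normalized fluorescence.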
# [2] = system: LXRa:RXRa (NR concentration 270 nM, RXRa partner concentration 90 nM)
# Summary of the method: as §1
# [3] = system: LXRa homodimer (NR concentration 270 nM)
# Summary of the method: as §1
# [4] = system: LXRb:RXRa (NR concentration 270 nM, RXRa partner concentration 90 nM)
# Summary of the method: as §1
# [5] = system: LXRb homodimer (NR concentration 270 nM)
# Summary of the method: as §1
# [6] = system: PPARa:RXRa (NR concentration 270 nM, RXRa partner concentration 90 nM)
# Summary of the method: as §1
# [7] = system: PPARg:RXRa (NR concentration 180 nM, RXRa partner concentration 90 nM)
# Summary of the method: as §1
# [8] = system: PPARg:RXRa 270nM:90nM, anti-RXR (NR concentration 270 nM, RXRa partner concentration 90 nM)
# Summary of the method: as §1
# [9] = system: PPARg:RXRa 30nM:10nM, anti-RXR (NR concentration 30 nM, RXRa partner concentration 10 nM)
# Summary of the method: as §1
# [10] = system: PPARg:RXRa 90nM:30nM, anti-RXR (NR concentration 90 nM, RXRa partner concentration 30 nM)
# Summary of the method: as §1
# [11] = system: PPARg:RXRa DBDmut IVT, anti-RXR (DBD mutation: RXRa K156A/R161A, NR concentration 270 nM, RXRa partner concentration 90 nM)
# Summary of the method: as §1
# [12] = system: PPARg:RXRa IVT, anti-PPARg (NR concentration 270 nM, RXRa partner concentration 90 nM)
# Summary of the method: as §1
# [13] = system: PPARg DBDmut:RXRa IVT, anti-PPARg (DBD mutation: PPARg1 K132A/R137A, NR concentration 270 nM, RXRa partner concentration 90 nM)
# Summary of the method: as §1
# [14] = system: PPARg DBDmut IVT, anti-PPARg (DBD mutation: PPARg1 K132A/R137A, NR concentration 270 nM)
# Summary of the method: as §1
# [15] = system: PPARg homodimer (NR concentration 180 nM)
# Summary of the method: as §1
# [16] = system: PXR:RXRa (NR concentration 270 nM, RXRa partner concentration 90 nM)
# Summary of the method: as §1
# [17] = system: PXR homodimer (NR concentration 270 nM)
# Summary of the method: as §1
# [18] = system: RARa:RXR (NR concentration 270 nM, RXRa partner concentration 90 nM)
# Summary of the method: as §1
# [19] = system: RARa homodimer (NR concentration 270 nM)
# Summary of the method: as §1
# [20] = system: RARb:RXRa (NR concentration 270 nM, RXRa partner concentration 90 nM)
# Summary of the method: as §1
Sequence,PBM binding z-score [1],PBM binding z-score [2],PBM binding z-score [3],PBM binding z-score [4],PBM binding z-score [5],PBM binding z-score [6],PBM binding z-score [7],PBM binding z-score [8],PBM binding z-score [9],PBM binding z-score [10],PBM binding z-score [11],PBM binding z-score [12],PBM binding z-score [13],PBM binding z-score [14],PBM binding z-score [15],PBM binding z-score [16],PBM binding z-score [17],PBM binding z-score [18],PBM binding z-score [19],PBM binding z-score [20]
TCTGCTAGGTCAAGGATGGTCAGCTAATCTGCTA,2.86,2.82,-0.0468,1.48,-0.198,3.12,2.01,3.21,2.02,2.71,4.19,4.08,-0.492,0.24,0.578,1.23,-0.697,2.26,-0.712,3.97
TCATATAGGTAAAAGGTGACAGTCGGTGTGGTAA,1.88,1.46,-0.178,1.61,0.00468,5.19,9.43,8.82,8.45,9.66,5.71,5.54,2.29,1.71,1.76,1.36,1.05,2.14,1.41,1.7
ATCTCTAGGTGAGACTCAGTTCAGTGAAGAACGC,0.247,0.206,0.00794,0.271,0.0417,0.953,0.798,0.846,0.146,0.412,4.55,3.85,0.96,-0.0812,-0.0769,1.31,0.653,0.361,0.0758,0.707
CCAGACAGGTGAAAGGTAACCCAGTCTGGTACGC,0.66,0.713,-0.512,0.445,-0.0532,3.4,5.86,5.65,3.97,5.97,1.94,3.53,-0.215,-0.209,0.618,0.694,-0.254,1.53,0.316,1.27
ATCTCTAGGCAAAGTTCAGTGAAAGATCGATAGA,0.723,1.38,0.839,0.819,0.16,1.95,2.49,3.78,1.93,3.67,0.488,0.697,0.713,0.549,0.889,1.8,1.43,1.02,0.783,2.54
CTACCAAGGTGAACCAGGTCGTTGATTACTATTC,0.862,1.52,-0.0698,1.8,-0.718,2.61,1.19,1.54,0.0677,0.58,2.39,3.12,-0.252,0.258,1.51,1.93,0.659,2.14,-0.266,1.92
CCTAGCAGGCCAGGGTCACTCCAGCATTTCGCTT,1.55,1.25,-0.465,1.65,-0.731,2.73,0.332,1.25,-0.559,0.667,0.422,1.18,-1.53,-1.63,1.15,2.12,-0.229,2.93,0.279,2.47
ATATGTAGGTAAGCTGGGGTCATTCAGACTAGGC,4.33,4.31,1.73,4.3,1.58,4.98,4.31,4.65,2,3.77,6.08,5.46,1.69,1.13,1.48,6.07,3.4,5.45,0.719,2.67
GCTGCTAGGTCAGGTTGGTCAGATAACGGGTACG,1.44,0.895,-0.305,0.708,0.0296,1.5,1.03,1.12,-0.213,0.38,2.83,2.3,-0.406,-0.502,0.742,0.425,-0.0616,0.792,0.212,3.22
CGTCCAAGGTCATAGGAGGTCGGTGAAGACAGAT,7.17,6.22,1.31,4.11,0.234,5.36,4.31,4.86,1.6,3.35,2.55,3.51,-0.173,0.224,2.9,6.03,1.77,4.4,0.95,4.89
CAAACTAGGTCACCGCAAGGTCAAAGTCCGCATG,6.27,5.91,5.31,5.42,1.37,6.06,9.19,7.84,5.73,7.81,8.65,8.87,6.76,3.92,8.41,6.08,2.22,6.85,2.14,5
CGTCCAACGTCATAGGAGGTCAGTGAAGACAGAT,1.79,2.71,0.999,1.63,-0.234,2.09,0.683,0.77,0.184,0.231,0.0965,1.08,0.0644,-0.0605,1.13,2.24,0.731,1.79,0.648,2.14
GCAGACAGGTGAAACGAAGGTAACTCAGGGTGGC,0.0182,0.296,-0.444,0.0431,-1.08,0.924,0.836,0.16,-0.263,-0.133,0.963,0.555,0.0896,-0.484,-0.228,0.0362,-0.595,0.681,-0.536,0.818
CCTACTGGGCCATCAGGTCATTGATATCAACGTT,1.4,1.19,1.28,1.56,-0.271,2.79,2.68,3.7,1.46,3.18,4.98,4.72,0.527,-0.213,1.26,1.56,0.961,1.65,0.0562,2.1
CTCGAAAGGTCGGTTAAGGTGAGTATACGGATAA,3.06,2.1,0.202,1.84,0.111,3.04,0.591,1.48,0.313,0.943,0.549,1.14,0.246,0.287,1.69,2.61,0.341,1.97,0.996,3.22
CCTCCAAGGTCAGAGAGGTCAGTGAATGCCGAGT,5.62,5.09,2.77,4.43,0.381,4.71,3.2,4.06,1,2.54,2.56,2.91,-0.128,-1.11,3.5,5.94,10.8,4.82,0.862,5.18
GCTTACGGGTCAAAGCTTATAGCATGAATAGAAT,6.25,3.79,-0.13,3.78,0.156,5.7,4.76,5.32,2.66,4.08,4.24,3.92,0.68,0.139,1.56,2.98,-0.218,4.44,-0.0595,3.83
TTACCAACGTGAAAGGTCGTTGATGCACGCCTTG,1.28,1.48,0.436,1.66,-0.169,2.84,2.46,4.26,2.49,4.17,0.0227,1.04,0.702,-0.158,1.27,2.14,0.445,2.24,0.296,1.66
ATCGAAACGTCGAAGGTGAGTATACCCACCCGAA,-0.17,-0.352,-0.345,-0.738,-0.334,-0.193,0.676,-0.0479,0.0501,-0.0142,-0.927,-0.0186,0.59,0.626,-0.242,-0.502,-0.249,-0.42,0.0263,0.237
CGAACTAGGTCATCCAGGACATTGAATACATTGA,4.43,2.87,1.02,2.52,0.159,5.11,7.97,6.57,4.02,5.68,8.08,8.47,4.18,1.44,2.2,2.71,3.75,2.82,1.01,3.92
CGTCCAAGGTCAAAGGTCAGTGACGAGATGACGG,8.29,6.97,3.55,6.4,2.01,7.03,10.8,9.11,8.03,9.31,4.07,5.8,1.24,0.0683,6.48,7.17,2.08,8.72,2.59,5.86
CCTAGCAGGCCAGTGTCACTCAAGCATTTCGCTT,-0.361,-0.253,-0.614,-0.187,-0.597,-0.0659,-0.338,-0.0615,-0.773,-0.752,1.35,0.117,-1.21,-1.52,-0.723,-0.407,-0.826,-0.184,-0.658,0.286
CGAACGAGGGCATGAGTTGTTAGCAAATGCCGAT,0.401,0.0861,-0.503,0.156,-1.1,1.01,1.08,1.21,-0.27,0.425,3.23,2.05,-0.603,-0.6,-0.0331,0.251,-0.0972,0.245,-0.393,1.98
CCTAGCAGGCCAATCTGGGTCGCTCAAGGCTTGA,0.866,0.838,-0.942,0.983,-1.1,2.39,0.206,0.917,-0.999,0.104,1.28,2.66,-1.25,-1.04,-0.519,0.776,-0.579,1.45,-0.891,0.807
CCTGCTAGGTCTTGGTCAGCTAATCTACAGTATG,-0.4,-0.437,-0.451,-0.509,-0.639,-0.469,-0.371,-0.599,-0.683,-0.872,0.846,-0.117,-0.408,-1.03,-0.24,-0.552,-0.561,-0.0179,-1.02,0.537
TATACAGGGTCAAACGCCAGAGTACGAATGTCGA,7.58,6.35,3.43,5.2,3.15,6.3,7.33,6.79,3.84,5.94,2.52,4.64,3.59,3.04,3.53,4.49,0.94,5.61,0.721,4.45
GCTAGTTGGTCAGTGAAAGGTCACACACCGGTCG,3.55,4.39,4.49,3.7,0.467,4.43,4.64,5.57,3.93,5.67,1.21,2.97,0.254,0.307,3.99,5.13,1.02,5.89,1.88,4.27
GCGACTGGGGTATCAGCAGGTTACCATAACTTAA,-0.215,0.488,-0.233,0.757,-0.459,0.871,0.146,0.0504,-0.489,-0.489,1.21,0.938,-0.348,-0.554,0.313,-0.149,-0.238,0.3,-0.218,0.249
TCGAGTAGGTTAGTGGCATTCAGAATGGCGTCGA,-0.429,-0.347,-0.383,-0.122,-1.05,0.197,-0.294,0.534,0.972,0.858,2.03,1.11,-1.08,-0.671,0.509,-0.288,-0.134,-0.0955,-0.37,0.0922
